# Test results: publication PMC5892938, “SARNAclust: Semi-automatic detection of RNA protein binding motifs from immunoprecipitation data”
# The full ranking holds about 11,000 sequences; the median of “log2 fold change” is about 0.00022, and the highest 2% start at about 0.34. Some of the results follow.
# Target: GST-SBP-SLBP (stem-loop binding protein) (Homo sapiens, UniProt Q14493 1-270)
# Assay: targeted RNA Bind-n-Seq; RBNS binding buffer: 25 mM Tris pH 7.5, 150 mM KCl, 3 mM MgCl2, 0.1% Tween, 0.5 mg/mL BSA, 1 mM DTT; 27 nM protein, 750 pM RNA pool; temperature not stated; high values mean tight binding
# Conditions: protein: recombinant; tags: N-terminal GST and SBP (pGEX6P1-SBP); structured_RNA
# Summary of the method: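 The GST-SBP-tagged protein was expressed in Rosetta(DE3) pLysS E. coli, glutathione-purified and incubated at 27 nM with 750 pM of a designed, T7-transcribed RNA oligo pool in RBNS binding buffer. Bound RNA was reverse transcribed with a 10-nucleotide barcoded primer, PCR-amplified and sequenced on a MiSeq with 200-cycle paired-end reads. Reads were joined with FLASH, aligned with HISAT2 and collapsed by barcode. The binding signal is the DEseq log2 fold change of read counts per sequence.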
row,Sequence,binding signal [log2 fold change]
1,GGUCACGUCUCAAUCAACUCAAACGAGGGGGGGAAAACCCCUUUACCCUCAACUUCAACAGCUCGCAGUCAAG,0.35 ± 0.421
2,GGUCACGUCUCAAUCAACUCUUACGAGGGGGGGAAAACCCCUUUACCCUCACACUCAACAGCUCGCAGUCAAG,0.321 ± 0.386
3,GGUCACGUCUCAAUCAACUCAAACGAGGGGGGGAAAACCCCUUUACCCUCAUUCUCAACAGCUCGCAGUCAAG,0.326 ± 0.393
4,GGUCACGUCUCAAUCAACUCUCACGAGGGGGGGAAAACCCCUUUACCCUCUUACUCAACAGCUCGCAGUCAAG,0.346 ± 0.439
5,GGUCACGUCUCAAUCAACUCUCACGAGGGGGGGAAAACCCCUUUACCCUCAACUUCAACAGCUCGCAGUCAAG,0.363 ± 0.418
6,GGUCACGUCUCAAUCAACUCUUACGAGGGGGGGAAAACCCCUUUACCCUCUUCUUCAACAGCUCGCAGUCAAG,0.477 ± 0.42
7,GGUCACGUCUCAAUCAACUCUAACGAGGGGGGGAAAACCCCUUUACCCUCUAUAUCAACAGCUCGCAGUCAAG,0.308 ± 0.434
8,GGUCACGUCUCAAUCAACUCUAACGAGGGGGGGAAAACCCCUUUACCCUCAACUUCAACAGCUCGCAGUCAAG,0.426 ± 0.419
9,GGUCACGUCUCAAUCAACUCUUUCGAGGGGGGGAAAACCCCUUUACCCUCAUACUCAACAGCUCGCAGUCAAG,0.524 ± 0.429
10,GGUCACGUCUCAAUCAACUCAACGGAGGGGGGGAAAACCCCUUUACCCUCAACAUCAACAGCUCGCAGUCAAG,0.308 ± 0.444
11,GGUCACGUCUCAAUCAACUCCUUCGAGGGGGGGAAAACCCCUUUACCCUCUUCAUCAACAGCUCGCAGUCAAG,0.429 ± 0.434
12,GGUCACGUCUCAAUCAACUCCUUCGAGGGGGGGAAAACCCCUUUACCCUCUUAAUCAACAGCUCGCAGUCAAG,0.305 ± 0.422
13,GGUCACGUCUCAAUCAACUCCUUCGAGGGGGGGAAAACCCCUUUACCCUCACCUUCAACAGCUCGCAGUCAAG,0.36 ± 0.426
14,GGUCACGUCUCAAUCAACUCUUCGGAGGGGGGGAAAACCCCUUUACCCUCAAUCUCAACAGCUCGCAGUCAAG,0.453 ± 0.428
15,GGUCACGUCUCAAUCAACUCCUUCGAGGGGGGGAAAACCCCUUUACCCUCACAAUCAACAGCUCGCAGUCAAG,0.304 ± 0.425
16,GGUCACGUCUCAAUCAACUCUUUCGAGGGGGGGAAAACCCCUUUACCCUCAUAAUCAACAGCUCGCAGUCAAG,0.336 ± 0.429
17,GGUCACGUCUCAAUCAACUCAAUCGAGGGGGGGAAAACCCCUUUACCCUCACCUUCAACAGCUCGCAGUCAAG,0.499 ± 0.434
18,GGUCACGUCUCAAUCAACUCAACUUCCAGGGAAAACCCUGGUAUACUCAACAGCUCGCAGUCAAG,0.373 ± 0.293

row,Sequence,binding signal [log2 fold change]
1,GGUCACGUCUCAAUCAACUCAACUCCCAGGGAAAGCCCUGGUAUACUCAACAGCUCGCAGUCAAG,0.301 ± 0.289
2,GGUCACGUCUCAAUCAACUCUACUUCCAGGGAAACCCCUGGUAUACUCAACAGCUCGCAGUCAAG,0.362 ± 0.285
3,GGUCACGUCUCAAUCAACUCAAUUUCCAGGGAAAGCCCUGGUAUACUCAACAGCUCGCAGUCAAG,0.343 ± 0.255
4,GGUCACGUCUCAAUCAACUCUCUAGAGGGGGGGAAAACCCCUUUACCCUCACUUUCAACAGCUCGCAGUCAAG,0.308 ± 0.399
5,GGUCACGUCUCAAUCAACUCACUAGAGGGGGGGAAAACCCCUUUACCCUCAAUUUCAACAGCUCGCAGUCAAG,0.352 ± 0.409
6,GGUCACGUCUCAAUCAACUCGCAAGAGGGGGGGAAAACCCCUUUACCCUCAAUUUCAACAGCUCGCAGUCAAG,0.343 ± 0.444
7,GGUCACGUCUCAAUCAACUCGCAAGAGGGGGGGAAAACCCCUUUACCCUCAAAUUCAACAGCUCGCAGUCAAG,0.308 ± 0.444
8,GGUCACGUCUCAAUCAACUCCUCGGAGGGGGGGAAAACCCCUUUACCCUCAUAUUCAACAGCUCGCAGUCAAG,0.374 ± 0.433
9,GGUCACGUCUCAAUCAACUCUCCAGAGGGGGGGAAAACCCCUUUACCCUCACAUUCAACAGCUCGCAGUCAAG,0.328 ± 0.444
10,GGUCACGUCUCAAUCAACUCCUCGGAGGGGGGGAAAACCCCUUUACCCUCACAUUCAACAGCUCGCAGUCAAG,0.424 ± 0.434
11,GGUCACGUCUCAAUCAACUCCACAGAGGGGGGGAAAACCCCUUUGCCCUCCAUAUCAACAGCUCGCAGUCAAG,0.437 ± 0.447
12,GGUCACGUCUCAAUCAACUCCCCAGAGGGGGGGAAAACCCCUUUGCCCUCAAUAUCAACAGCUCGCAGUCAAG,0.552 ± 0.441
13,GGUCACGUCUCAAUCAACUCAUCAGAGGGGGGGAAAACCCCUUUGCCCUCCACAUCAACAGCUCGCAGUCAAG,0.401 ± 0.446
14,GGUCACGUCUCAAUCAACUCUCCAGAGGGGGGGAAAACCCCUUUGCCCUCCACAUCAACAGCUCGCAGUCAAG,0.318 ± 0.411
15,GGUCACGUCUCAAUCAACUCAGAAGAGGGGGGGAAAACCCCUUUGCCCUCCAUAUCAACAGCUCGCAGUCAAG,0.327 ± 0.401
16,GGUCACGUCUCAAUCAACUCCUCAGAGGGGGGGAAAACCCCUUUGCCCUCCAAAUCAACAGCUCGCAGUCAAG,0.317 ± 0.412
17,GGUCACGUCUCAAUCAACUCUAUCCCCAGGGAAAGCCCUGGCUUACUCAACAGCUCGCAGUCAAG,0.3 ± 0.283
18,GGUCACGUCUCAAUCAACUCAUUUCCCAGGGAAAGCCCUGGUAAUCUCAACAGCUCGCAGUCAAG,0.334 ± 0.275
